Assay results published in article PMC6753376.

CCT5, P48643, sequence (P48643 whole entry): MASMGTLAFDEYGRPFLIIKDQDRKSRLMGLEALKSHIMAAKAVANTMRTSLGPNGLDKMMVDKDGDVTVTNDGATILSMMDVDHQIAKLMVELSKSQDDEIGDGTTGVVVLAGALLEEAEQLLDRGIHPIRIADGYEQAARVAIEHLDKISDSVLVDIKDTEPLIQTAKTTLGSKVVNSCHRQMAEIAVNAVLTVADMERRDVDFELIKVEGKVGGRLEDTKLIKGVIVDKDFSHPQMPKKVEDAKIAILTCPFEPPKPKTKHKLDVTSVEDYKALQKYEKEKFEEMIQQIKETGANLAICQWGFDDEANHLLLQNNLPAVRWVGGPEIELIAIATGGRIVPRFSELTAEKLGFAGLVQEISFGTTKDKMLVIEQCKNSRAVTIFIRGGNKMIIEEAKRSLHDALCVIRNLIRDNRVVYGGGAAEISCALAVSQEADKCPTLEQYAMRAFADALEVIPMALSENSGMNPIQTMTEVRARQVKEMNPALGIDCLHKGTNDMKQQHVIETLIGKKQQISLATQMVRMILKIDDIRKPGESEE
CCT8, P50990, sequence (P50990 whole entry): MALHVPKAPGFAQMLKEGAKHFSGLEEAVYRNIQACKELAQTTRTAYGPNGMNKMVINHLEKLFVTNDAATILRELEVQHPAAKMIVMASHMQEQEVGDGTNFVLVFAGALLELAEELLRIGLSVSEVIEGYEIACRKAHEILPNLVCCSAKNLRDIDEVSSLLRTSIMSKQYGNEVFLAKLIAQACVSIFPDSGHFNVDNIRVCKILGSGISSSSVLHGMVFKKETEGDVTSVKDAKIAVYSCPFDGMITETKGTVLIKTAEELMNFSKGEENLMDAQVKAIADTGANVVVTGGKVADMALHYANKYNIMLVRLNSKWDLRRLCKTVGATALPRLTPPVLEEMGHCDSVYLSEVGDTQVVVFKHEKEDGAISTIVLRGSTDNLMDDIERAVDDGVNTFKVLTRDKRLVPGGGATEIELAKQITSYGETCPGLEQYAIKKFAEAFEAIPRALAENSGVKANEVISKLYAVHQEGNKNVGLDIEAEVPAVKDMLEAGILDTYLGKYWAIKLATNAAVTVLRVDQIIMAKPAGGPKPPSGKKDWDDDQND
USO1, O60763, sequence (O60763 whole entry): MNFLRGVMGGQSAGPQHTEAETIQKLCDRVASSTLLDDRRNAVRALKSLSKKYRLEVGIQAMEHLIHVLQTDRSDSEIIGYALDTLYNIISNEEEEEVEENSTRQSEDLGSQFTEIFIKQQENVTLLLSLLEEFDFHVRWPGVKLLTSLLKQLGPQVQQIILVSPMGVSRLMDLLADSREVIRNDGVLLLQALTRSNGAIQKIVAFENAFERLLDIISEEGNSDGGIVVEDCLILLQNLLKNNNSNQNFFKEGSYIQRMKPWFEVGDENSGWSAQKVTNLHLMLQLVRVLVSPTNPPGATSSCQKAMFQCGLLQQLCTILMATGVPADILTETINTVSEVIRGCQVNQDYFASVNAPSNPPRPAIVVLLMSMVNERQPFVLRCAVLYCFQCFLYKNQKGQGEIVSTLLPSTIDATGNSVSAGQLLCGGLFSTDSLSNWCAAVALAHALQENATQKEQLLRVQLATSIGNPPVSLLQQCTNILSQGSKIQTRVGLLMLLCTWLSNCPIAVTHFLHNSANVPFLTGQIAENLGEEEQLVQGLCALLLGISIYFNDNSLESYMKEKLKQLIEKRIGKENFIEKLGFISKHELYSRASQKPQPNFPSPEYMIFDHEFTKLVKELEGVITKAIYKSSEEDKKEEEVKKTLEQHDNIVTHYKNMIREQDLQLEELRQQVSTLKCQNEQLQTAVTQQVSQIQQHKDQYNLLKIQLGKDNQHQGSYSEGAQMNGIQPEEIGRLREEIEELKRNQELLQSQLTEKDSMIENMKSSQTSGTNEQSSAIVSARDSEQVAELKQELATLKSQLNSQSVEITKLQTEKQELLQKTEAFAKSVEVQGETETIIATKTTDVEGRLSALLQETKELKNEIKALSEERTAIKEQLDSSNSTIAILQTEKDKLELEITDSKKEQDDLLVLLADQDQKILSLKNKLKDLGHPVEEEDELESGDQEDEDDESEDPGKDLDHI

The substances below were run against CCT7 (UniProt Q99832) (assay: cross-linking mass spectrometry). Settings: lysate.
CCT7, sequence (Q99832 whole entry): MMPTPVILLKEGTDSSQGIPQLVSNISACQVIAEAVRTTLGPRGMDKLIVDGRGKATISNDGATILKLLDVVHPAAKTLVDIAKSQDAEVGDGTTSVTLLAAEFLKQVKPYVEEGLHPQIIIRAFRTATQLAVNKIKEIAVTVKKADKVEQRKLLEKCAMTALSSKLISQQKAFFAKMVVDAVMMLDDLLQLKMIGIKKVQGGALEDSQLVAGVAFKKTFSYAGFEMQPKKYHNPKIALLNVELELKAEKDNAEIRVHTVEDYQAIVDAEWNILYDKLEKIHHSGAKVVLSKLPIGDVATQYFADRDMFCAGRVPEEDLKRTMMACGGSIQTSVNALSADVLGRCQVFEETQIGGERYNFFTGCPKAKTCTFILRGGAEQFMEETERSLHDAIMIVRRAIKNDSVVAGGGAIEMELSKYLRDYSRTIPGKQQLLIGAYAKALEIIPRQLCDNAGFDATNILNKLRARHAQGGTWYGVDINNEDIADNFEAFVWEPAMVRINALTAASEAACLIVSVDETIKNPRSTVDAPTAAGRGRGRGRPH
CCT5, P48643 was tested, and the cross-linked residues was “K89 - K55”.
USO1, O60763 was tested, and the cross-linked residues was “S164 - S329”.
In the case of CCT8, P50990, the cross-linked residues is reported as “K270 - K236”.
